Data: the supplement of paper PMC8975748
Structures can show the parent of a compound that is named as a salt.

System: Saccharomyces cerevisiae BY4741 SeMeCo community
Test: z-score of subpopulation abundance vs DMSO median, subpopulation auxotrophic for HLUM; higher = larger share of this subpopulation than in DMSO controls
Details: 10 µM; 24 h; SM minimal medium; subpopulation (auxotrophy): HLUM
Description: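 Fluorescent four-plasmid SeMeCo (self-establishing metabolically cooperating S. cerevisiae BY4741 community; plasmids pH-mRuby2, pL-mWasabi, pU-eCFP, pM-TagRFP657) was grown 24 h in minimal SM medium with each Selleck FDA-approved drug at 10 µM in 384-well plates. Cells were fixed and imaged by high-content confocal microscopy. For each auxotrophic subpopulation (and the prototroph), a z-score gives the deviation from the DMSO vehicle-control population median.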

Compound	z-score of subpopulation abundance
N[C@@H]1C[C@H]1c1ccccc1 [Tranylcypromine (2-PCPA) HCl]	0.28
NCC(O)c1ccc(O)cc1 (racemic) [(+,-)-Octopamine HCl]	-0.38
C=CN1CCCC1=O.II [Povidone iodine]	0.32
CCN(C)C(=O)Oc1cccc([C@H](C)N(C)C)c1 [Rivastigmine Tartrate]	-0.16
CN1[C@@H]2C[C@@H](OC(=O)[C@H](CO)c3ccccc3)C[C@H]1[C@@H]1O[C@@H]12 [Scopolamine HBr]	-0.88
O=[N+]([O-])C(Br)(CO)CO [Bronopol]	0.53
CN(C)C(=O)Oc1ccc[n+](C)c1 [Pyridostigmine Bromide]	-1.14
C#C[C@]1(O)C=C[C@H]2[C@@H]3CCC4=CC(=O)CC[C@@H]4[C@H]3CC[C@@]21CC [Gestodene]	-0.58
CN[C@@H]1[C@@H](O)[C@@H](O[C@@H]2[C@@H](O)[C@H](O[C@H]3O[C@H](CN)CC[C@H]3N)[C@@H](N)C[C@H]2N)OC[C@]1(C)O.CN[C@@H]1[C@@H](O)[C@@H](O[C@@H]2[C@@H](O)[C@H](O[C@H]3O[C@H]([C@@H](C)N)CC[C@H]3N)[C@@H](N)C[C@H]2N)OC[C@]1(C)O.CN[C@@H]1[C@@H](O)[C@@H](O[C@@H]2[C@@H](O)[C@H](O[C@H]3O[C@H]([C@@H](C)NC)CC[C@H]3N)[C@@H](N)C[C@H]2N)OC[C@]1(C)O [Gentamicin Sulfate]	0.46
COc1cc2c(cc1OC)C1CC(=O)C(CC(C)C)CN1CC2 (stereo not given) [Tetrabenazine (Xenazine)]	2.34
CNC1CC(N)C(O)C(OC2OC(CO)C(O)C3OC4(OC(C(N)CO)C(O)C(O)C4O)OC23)C1O (stereo not given) [Hygromycin B]	-0.53
C=CC[C@]1(O)CC[C@H]2[C@@H]3CCC4=CC(=O)CCC4=C3C=C[C@@]21C [Altrenogest]	-0.9
Cc1cc(O)ccc1Cl [Chlorocresol]	-0.16
COc1ccc2[nH]cc(CCN)c2c1 [5-Methoxytryptamine]	0.69
CN(C)[C@@H]1C(=O)C(C(N)=O)=C(O)[C@@]2(O)C(=O)C3=C(O)c4c(O)ccc(Cl)c4[C@@](C)(O)[C@H]3C[C@@H]12 [Chlortetracycline HCl]	0.32
C[C@H]1O[C@H](O[C@H]2[C@H](O)[C@@H](O)[C@@H](O)[C@H](O)[C@@H]2O)[C@@H](N)C[C@@H]1NC(=N)C(=O)O [Kasugamycin hydrochloride]	-0.04
COc1ccc(C(CN(C)C)C2(O)CCCCC2)cc1 (stereo not given) [Venlafaxine]	-0.12
C[N+]1(C)[C@@H]2C[C@@H](OC(=O)[C@H](CO)c3ccccc3)C[C@H]1[C@@H]1O[C@@H]12 [Methscopolamine]	0.24
COc1ccc(C(CN(C)C)C2(O)CCCCC2)cc1 (stereo not given) [Venlafaxine HCl]	-0.19
CC(NC(C)(C)C)C(=O)c1cccc(Cl)c1 (stereo not given) [Amfebutamone (Bupropion) HCl]	0.09

Compound	z-score of subpopulation abundance
CN(C)[C@@H]1C(=O)C(C(N)=O)=C(O)[C@@]2(O)C(=O)C3=C(O)c4c(O)cccc4[C@@](C)(O)[C@H]3[C@H](O)[C@@H]12 [Oxytetracycline Dihydrate]	-0.3
CCOC(=O)Nc1ccc(NCc2ccc(F)cc2)cc1N [Retigabine]	-0.4
CN(C)C(=O)Oc1cccc([N+](C)(C)C)c1 [Neostigmine Bromide]	-0.18
CN1c2ccccc2C(NCCCCCCC(=O)O)c2ccc(Cl)cc2S1(=O)=O (stereo not given) [Tianeptine sodium]	0.87
NCCc1c[nH]c2ccc(O)cc12 [Serotonin HCl]	0.3
CCN(CC)CCOC(=O)C(O)(c1ccccc1)c1ccccc1 [Benactyzine hydrochloride]	1.13
C=C[C@H]1CN2CC[C@H]1C[C@H]2[C@H](O)c1ccnc2ccccc12 [Cinchonidine]	0.1
CCN(C)C(=O)Oc1cccc([C@H](C)N(C)C)c1 [Rivastigmine]	-0.15
CC(C)=CCOc1c2occc2cc2ccc(=O)oc12 [Imperatorin]	0.23
C[C@@H]1CC[C@H]2[C@@H](C)C(=O)O[C@@H]3O[C@@]4(C)CC[C@@H]1[C@]32OO4 [Artemisinin]	-0.59
O=c1cccc2n1C[C@@H]1CNC[C@H]2C1 [Cytisine]	-0.32
CC[C@H]1[C@@H]2C[C@H]3[C@@H]4N(C)c5ccccc5[C@]45C[C@@H]([C@@H]2[C@H]5O)N3[C@@H]1O [Ajmaline]	-0.76
O=c1[nH]c2ccccc2n1CCCN1CCC(n2c(=O)[nH]c3cc(Cl)ccc32)CC1 [Domperidone]	0.88
C[N+]12CCC(CC1)C(OC(=O)C(O)(c1ccccc1)c1ccccc1)C2 (stereo not given) [Clidinium Bromide]	0.51
CC[C@@]1(O)C(=O)OCc2c1cc1n(c2=O)Cc2cc3ccccc3nc2-1 [Camptothecin]	-0.44
COc1ccc2c3c([nH]c2c1)C(C)=NCC3 [Harmaline]	-1.92
O=C(O[C@H]1C[C@H]2CC[C@@H](C1)[N+]21CCCC1)C(O)(c1ccccc1)c1ccccc1 [Trospium chloride]	-0.2
CCOC(=O)Nc1ccc(NCc2ccc(F)cc2)cc1N [Retigabine 2HCl]	-0.39
CCN1CC2(OC(=O)c3ccccc3NC(C)=O)CCC(OC)C34C1C(CC23)C1(O)CC(OC)C2CC4C1(O)C2OC (stereo not given) [Lappaconitine]	-0.44
Nc1nc(N)nc(NC2CC2)n1 [Cyromazine]	1.21
